Bioassay records as filed in PubChem.
An excerpt weighted towards active compounds, which were near 2.2% of everything screened.
DENV2 CPE rescue = inhibitors of DENV2 cytopathic effect, primary screen, cell-based, plate reader, single concentration; AID 651640, 2012; CPE inhibition, % at 9.99 µM; DENV2-infected cells, cytopathic effect rescue; hit rate 1.7% among 350,000; in the data active = CPE inhibition above about 20%, passing the limit was not always enough; inconclusive = no clear call, values can overlap the other calls; tested in BHK-21 cells;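 also: 0% = median of neutral control wells and 100% = median of positive control wells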
C2C12 statin = suppressors of statin myotoxicity in C2C12 myotubes, primary screen, cell-based, single point, plate reader | C2C12 myotubes + simvastatin, ATP luminescence, 48 h; scaled: DMSO 0, geranylgeraniol control 100 | rescue of ATP level, % at 7.49 µM | hit rate 0.78% among 330,000 | AID 602340, 2012;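 active = mean ATP rescue above about 67%, or every replicate alone reaching that limit, limit read from the data, passing the limit was not always enough; inconclusive = no clear call, values can overlap the other calls; inactive = mean under the limit and some replicate under it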;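 also: myotubes were challenged with 10 µM simvastatin during compound exposure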
miR-122 sensor = miR-122 Renilla sensor signal increase in Huh7, primary screen, miR-122 inhibitor project, cell-based, single point, plate reader; Huh7 miR-122 Renilla luciferase sensor, 48 h; neutral wells = 0, positive control = 100; AID 602342, 2012; hit rate 0.3% among 340,000; activation (reporter increase), % at 12.5 µM;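 active = mean replicate activation score at least 90 and every replicate individually at or above 90; inconclusive = only one of the two criteria met; inactive = neither criterion met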;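 also: higher luciferase means less miR-122 activity so hits act as miR-122 inhibitors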
PvdQ acylase = P. aeruginosa PvdQ acylase inhibitors, primary screen, biochemical, fluorescence, plate reader and imaging, single point. purified PvdQ acylase. inhibition, % at 10 µM. hit rate 0.063% among 340,000. AID 488965, 2010; in the data active = inhibition above about 30%, passing the limit was not always enough; inconclusive = no clear call, values can overlap the other calls;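 also: 0% = vehicle neutral wells and 100% = reference inhibitor wells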
PGC1a acetyl inh = inhibitors of PGC1a acetylation signal, primary screen, cell-based, U2OS, AlphaScreen, inhibitor mode. AlphaScreen anti-acetyl-lysine; with virally co-expressed GCN5 acetyltransferase. inhibition, % at 15.6 µM. hit rate 0.17% among 350,000. AID 651687, 2012;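 active = every replicate shows inhibition of at least 40%; inconclusive = mean inhibition at least 40% but some replicate below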;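 also: 0% = neutral control wells and 100% = positive control wells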
* hit, by the source's call; ? = inconclusive; . = no result shown; ! = not confirmed by another sample; [ ] = dose if it differs, or a comment.

SMILES	DENV2 CPE rescue	C2C12 statin	miR-122 sensor	PvdQ acylase	PGC1a acetyl inh
CCOC(=O)C1=C[C@@H](c2ccccc2)N(S(=O)(=O)c2ccc(C)cc2)[C@H]1c1cccc(Cl)c1	30*	34	5	.	-17
COc1ccc2oc(C(=O)OCC(=O)N3CC(C)CC(C)C3)c(C)c2c1 (centres undefined)	14	-5	7	5	2
Cc1noc(C)c1S(=O)(=O)N(C)C[C@H]1OCCCC[C@@H](C)Oc2ccc(NS(=O)(=O)c3ccc(Cl)cc3)cc2C(=O)N([C@@H](C)CO)C[C@H]1C	-14	.	-5[16.7 µM]	.	-30
O=S(=O)(c1ccccc1)N1CCCCN2[C@@H](CO)[C@H](c3ccc(-c4cncnc4)cc3)[C@@H]2C1	-5	.	1[16.7 µM]	.	-3
O=C(C[C@H]1CC[C@@H](NC(=O)CC2CC2)[C@@H](CO)O1)NCc1ccc(-c2ccccc2)cc1	48*	3	.	.	-4
Cc1ccc(NC(=O)C2CCN(S(C)(=O)=O)CC2)cc1Cl	29*	-33	2	-10	6
COc1ccc(N(C(=O)Cn2nnc3ccccc32)C(C(=O)NCc2ccco2)c2cccnc2)cc1 (centres undefined)	.	81*	-2	-6	-5
O=C(CCl)Nc1ccc(S(=O)(=O)NC2=NCCCCC2)cc1	60*	5	-5	-7	3
Cc1cc(NC(=O)COC(=O)C2CCN(S(=O)(=O)c3ccc(Cl)cc3)CC2)no1	.	.	2	10	.
CCCNC(=O)[C@H]1[C@H](CO)[C@H]2Cn3c(ccc(-c4ccccc4F)c3=O)[C@H]2N1CCC	-10	-16	1[16.7 µM]	.	.
O=C(OCC#CCSc1nnc(-c2cccc3ccccc23)o1)c1ccc(Cl)cc1	-4	3	-3	8	5
COc1cccc(C#Cc2cnc3c(c2)C(=O)N([C@H](C)CO)C[C@H](C)[C@@H](CN(C)C(=O)C2CCC2)O3)c1	-3	20	-4[16.7 µM]	.	-27
Cc1noc(C)c1S(=O)(=O)N(C)C[C@H]1OCCCC[C@@H](C)Oc2ccc(NC(=O)Cc3ccccc3)cc2C(=O)N([C@H](C)CO)C[C@@H]1C	-4	.	5[16.7 µM]	.	8
CO[C@@H]1CN(C)C(=O)c2cc(NC(=O)c3ccc4c(c3)OCO4)ccc2OC[C@@H](C)N(CCC(F)(F)F)C[C@H]1C	23*	-2	.	.	15
O=C(C[C@@H]1CC[C@H](NC(=O)c2ccc3c(c2)OCO3)[C@@H](CO)O1)NCc1ccc(F)cc1	32*!	19	.	.	-11
CC(=O)N1CCOc2ccc(S(=O)(=O)Nc3cccc(C)c3)cc21	-1	6	130*	-13	.
CC(=O)N1c2ccc(S(=O)(=O)NCCC(=O)NCc3ccc(F)cc3)cc2CC1C (centres undefined)	-3	87*	1	-1	-12
C[C@@H]1CN([C@H](C)CO)C(=O)c2cccc(NC(=O)Nc3ccc(C(F)(F)F)cc3)c2O[C@@H]1CN(C)C(=O)Nc1ccc(C(F)(F)F)cc1	50*	-32	1[16.7 µM]	.	3
NC(=O)CC(NC(=O)Cc1cccc2ccccc12)c1ccc(N2CCCCCC2)c([N+](=O)[O-])c1 (centres undefined)	-4	-4	-5	-6	15
COc1ccc(S(=O)(=O)Nc2ccc3c(c2)C(=O)N([C@@H](C)CO)C[C@@H](C)[C@H](CN(C)S(=O)(=O)c2ccc(OC)cc2)OCCCC[C@@H](C)O3)cc1	6	.	-12[16.7 µM]	.	1
CC(=O)Nc1ccc(Nc2nnc(-c3ccc(C)c(S(=O)(=O)NCC4CCCO4)c3)c3ccccc23)cc1 (centres undefined)	3	3	29	-10	-17
CCC(=O)Nc1ccc2c(c1)C(=O)N(C)[C@@H]1CC[C@@H](CC(=O)N[C@H](C)c3ccccc3)O[C@H]1CO2	10	10	4[16.7 µM]	.	-3
C/C(=C\C(=O)C(F)(F)F)Nc1cc(C)cc(C)c1	.	139*	-5	-5	-3
O=C(C1CC1)N1CC2(C1)[C@H](c1ccccc1)[C@@H](CO)N2Cc1nccs1	37*	.	.	.	10
COc1cc(CC(C#N)(CO)c2nc3ccccc3[nH]2)ccc1OC(F)F (centres undefined)	47*	-4	8	-6	-5
SMILES	DENV2 CPE rescue	C2C12 statin	miR-122 sensor	PvdQ acylase	PGC1a acetyl inh
Cc1cc(C)c2c(c1)/C(=N/NS(=O)(=O)c1ccccc1)CCC2	.	136*	1	-5	-2
C[C@@H]1CCCCO[C@H](CN(C)Cc2ccc(C(=O)O)cc2)[C@H](C)CN([C@@H](C)CO)C(=O)c2cc(NC(=O)C3CCCCC3)ccc2O1	-3	.	0[16.7 µM]	.	-2
CCCNC(=O)C[C@H]1CC[C@H]2[C@@H](COc3ccc(NS(=O)(=O)CC)cc3C(=O)N2C)O1	0	3	-2[16.7 µM]	.	5
COc1ccc(C(=O)N2CCC[C@H]2C(=O)N2CCC[C@@H]2C(=O)NCc2ccccc2)cc1F	20	.	.	.	.
O=C(O)c1c2c(nc3ccc(S(=O)(=O)N4CCC(C(=O)NCc5ccc(Cl)cc5)CC4)cc13)CCCC2	5	4	2	-15	12
COCC#Cc1ccc([C@H]2[C@H](CO)N3C(=O)CN(C(=O)C4CCC4)C[C@@H]23)cc1	6	.	.	.	-4
O=C1CN(S(=O)(=O)c2ccccc2)C[C@H]2[C@@H](c3ccc(C4=CCCC4)cc3)[C@@H](CO)N12	-15	.	.	.	0
CC/C(O)=C(/C#N)c1nnc2n1CCCCC2	.	2	-12	-10	-8
C[C@@H]1CN([C@H](C)CO)S(=O)(=O)c2ccc(C#CC3CCCC3)cc2O[C@H]1CN(C)C	61*	-104	1[16.7 µM]	.	-52
CC(C)NC(=O)Nc1ccc2c(c1)C(=O)N([C@@H](C)CO)C[C@@H](C)[C@H](CN(C)C(=O)Cc1ccccc1)OCCCC[C@@H](C)O2	0	.	-13[16.7 µM]	.	-1
CC(C(=O)NCc1ccccc1)N1C(=O)C2CC=C(Cl)CC2C1=O (centres undefined)	.	-3	-7	-9	-3
COCc1cc(C)nc(N2CCN(c3ccccc3)CC2)c1C#N	.	-2	0	-7	-4
Cc1ccc(S(=O)(=O)N[C@H]2CC[C@@H](CCNC(=O)C3CCOCC3)O[C@H]2CO)cc1	22*	-4	.	.	-4
COc1ccccc1CNC(=O)CCCN1C(=O)COc2ccc(C)cc21	.	29	-2	-10	-46
O=S(=O)(NCc1ccco1)c1ccc(S(=O)(=O)N2CCCCC2)cc1	10	118*	90	-6	3
C=CCC[C@@H](Cc1ccc(F)cc1)C(=O)OCCNC(=O)[C@@H](CC=C)CC(=O)N[C@H](CO)Cc1ccccc1	44*	5	-4	12	-6
CCCN(C)C[C@@H]1OCCCC[C@@H](C)Oc2ccc(NS(=O)(=O)c3cccs3)cc2C(=O)N([C@@H](C)CO)C[C@@H]1C	-10	.	7[16.7 µM]	.	5
CCC(C)c1ccc(NC(=S)NCc2cccs2)cc1 (centres undefined)	.	-9	174*	-16	-2
